Hit rate of the full screen: of about 65,000 compounds, about 2,100 (3.2%) showed an effect of 50% or more. The median lay at about -52%. The sample as a whole holds a higher share of strong results than the screen did.
tested on: Plasmodium falciparum; assay: Screen against P. falciparum Asexual Blood Stage (ABS), at 5uM; type: functional, Dd2; conditions: tested at 5 uM

Structure (SMILES)	INHIBITION
Cc1ccc(-c2noc(CC[C@@H]3CCCN4CCCC[C@H]34)n2)nn1	-74.3%
c1coc(CN2CC[C@@H]3O[C@@H](COCc4ccncc4)CC[C@@H]32)c1	-70.4%
Cc1cc(CN2CC[C@H]3C[C@@H](C)O[C@@H]3C2)no1	-71.2%
COCCCN1CCCC12CCN(Cc1cccnc1OC)CC2	8.49%
c1ccc(-c2cc(CN3C[C@H]4CC[C@H]3C4)on2)cc1	5.39%
CO[C@@H]1CCN(S(=O)(=O)N(C)C)[C@@H]2CN(Cc3ccncc3)C[C@@H]21	-53.3%
COc1ccc(C(=O)C2CCCN(Cc3cnn(C)c3C)C2)c(OC)c1 (stereo not given)	39.5%
CS(=O)(=O)CCCNCc1c(Cl)cccc1N1CCCC1	72%
CCN(CC)C(=O)c1ccc(NC(=O)CNc2ccc(Br)cc2F)cc1	-171%
O=C(Nc1cccnc1)[C@@H]1C[C@H]2OCC[C@H]2N(Cc2nccs2)C1	-80.7%
CCc1nc(CN2CCN(C(=O)Cc3c(C)noc3C)CC2)cs1	-46.1%
COc1cccc(Cn2cc(C3=CCN(CCO)CC3)cn2)c1	54.2%
O=C1N(c2ccsc2)CCC12CCCN(Cc1ccccn1)C2 (stereo not given)	-30.2%
O=C(NCc1ccncc1)C1=NOC2(CCCNC2)C1 (stereo not given)	-6.12%
COc1cc2nc(NCc3ccc(C)nc3)nc(N)c2cc1OC	90.6%
Cc1noc(C)c1CC(=O)N1CCCN(Cc2cscn2)CC1	63.9%
Cc1c(C(=O)N2CCC(N3CCCCC3)CC2)n(C)c2ccc(Cl)cc12	88%
CC(C)NC(=O)NC[C@H]1C[C@@H]2CCN1C[C@@H]2CN(C)c1ccccc1	-37.9%
Cc1cccc(C)c1NC(=O)CNC(C)Cc1ccsc1 (stereo not given)	29.6%
COc1nc(C)ccc1CNc1cc(N2CCCC2CO)ncn1 (stereo not given)	-50.3%
Cc1ccc(N2CCO[C@H]3CN(Cc4ccncc4)C[C@H]32)nn1	-111%
COC(=O)NCC1CCC2(CCNCC2)O1 (stereo not given)	-44.6%
CC(C)=CCN1C[C@@H]2CC[C@H]1CN(C(=O)CSc1ccncc1)C2	-26.7%
COCCN1CCN(S(=O)(=O)C2CC2)Cc2ccc(C)nc21	-12%
CCN(CC)C(=O)C1CCC2(CCNCC2)O1 (stereo not given)	-55.8%

Structure (SMILES)	INHIBITION
CC(C)c1nccc([C@H]2C[C@@H]3CCN(Cc4ccoc4)C[C@H]3O2)n1	-81.1%
Cc1cc(C(=O)N[C@H]2COC[C@@H]2N2CCOCC2)c2ccc(F)cc2n1	-31.3%
Cn1cc(N2C[C@@H]3CN(Cc4ccccn4)C[C@@H]3C2=O)cn1	-120%
c1cncc(C(Cn2cnnc2)N2CCOCC2)c1 (stereo not given)	-88.3%
COC(=O)CNC(=O)c1cn(Cc2ccccc2F)nn1	-63.8%
CCn1ccnc1CN1CCN(C(C)C)CC1C (stereo not given)	-35.9%
O=C1[C@H]2CN(Cc3cccs3)C[C@H]2CN1c1cncnc1	-85.7%
CC[C@H](C)[C@@H](CO)NC(C)Cc1ccc(C)cc1 (stereo not given in full)	31.8%
O=C(c1ccoc1)N1CCC2(CC1)C(=O)N(CC1CC1)c1ccccc12	74.7%
O=C(C1CCCCC1)N1CCC2(CC1)OCCO2	-149%
COCCN1C[C@H]2CCC[C@@H](CNc3ncccn3)[C@H]2C1	23.6%
CN(C)[C@@H]1CN(C(=O)Cc2ccsc2)[C@@H]2CCCO[C@H]12	32.7%
O=C(C1CCC1)N1CCN(Cc2cccnc2)[C@H]2CS(=O)(=O)C[C@H]21	-17.6%
Cn1cc(C2NC3(CCCC3)C(=O)N2CC2CC2)c(=O)n(C)c1=O (stereo not given)	-43.9%
CC(C)N(C)Cc1cncc2c1CCN(CC1CC1)C2	-87.9%
CN(CCc1cccc2ccccc12)Cc1nc(N)nc(N(C)C)n1	92.2%
O=C(C1CCCC1)N1C[C@@H]2CCNC[C@@H]21	-78.2%
Cc1cc(NCCc2c[nH]cn2)nc(-c2cccnc2)n1	-108.15%
COc1ncccc1CN1CCC2(CC1)COCCN2C	-36%
Nc1ncccc1CN1C[C@H]2OC(=O)N(Cc3ccccn3)[C@H]2C1	-117%
CCC(CNC(=O)CNC(C)=O)Oc1cccc(F)c1 (stereo not given)	85%
Cc1noc(C)c1CN1CCCC2(C1)CN(c1nccs1)CCO2 (stereo not given)	18.6%
COC(=O)C(CO)NC(=O)c1cn(Cc2ccccc2F)nn1 (stereo not given)	-19.2%
N#CC1(c2ccccc2)CCN(C(=O)CN2C(=O)CCNC2=O)CC1	-90.6%
CCC1CN(CC(=O)NCCN(CC)CC)c2ccccc2S1 (stereo not given)	76.7%

Structure (SMILES)	INHIBITION
CC(C)CNC(=O)N1CCOC2(CCNCC2)C1	-53.6%
CN1CCOCC2(CCCN(C(=O)Cc3ccncc3)C2)C1 (stereo not given)	-195%
COCCN1CCC12CCN(C(=O)c1ccc(C)nc1)C2 (stereo not given)	-172%
Nc1nc2c(c(N3CCCC(c4nnc5ccccn45)C3)n1)CCNC2 (stereo not given)	84.8%
O=C(C[C@@H]1COC[C@H]2CN(C3CCC3)C[C@@H]12)NCc1cccnc1	-138%
Cc1nn(-c2ccc(C(=O)O)cc2)c2c1C(c1ccsc1)SCC(=O)N2 (stereo not given)	-82.6%
Cc1oncc1C(=O)N1CC[C@H]2[C@H]1CCN2Cc1ccccn1	-23.4%
Cc1nc(N)nc(C)c1CC(=O)N1CCCN(CC2CC2)C(C(C)C)C1 (stereo not given)	-198%
O=C(Nc1ccccc1)[C@H]1C[C@H]2CN(Cc3cccnc3)C[C@@H]1O2	-15%
CC(C)CN1CCC2(CCCNC2)C1=O (stereo not given)	10.8%
Fc1cnc(N2CCCC3(CCN(Cc4nccs4)C3)C2)nc1 (stereo not given)	25.5%
COC[C@@H]1CCC[C@]12CN(Cc1cccc(C)n1)CCO2	-26.8%
OCc1csc(N2CCCC(COc3cccc(F)c3)C2)n1 (stereo not given)	81.2%
O=C(c1cn(Cc2ccccc2)c2ncccc12)N1CCOCC1	-68.2%
COc1ccccc1CC(C)N(C)CCS(C)(=O)=O (stereo not given)	1.1%
Cc1ccc(-n2nnc(CC(=O)N3CCN(C(C)C)CC3)c2C)cc1	-42.3%
c1cnc(NCc2cncc3c2CCN(CC2CC2)C3)nc1	-95%
CN1C[C@@H]2COC[C@]2(C(=O)NCc2cccs2)C1	-12.4%
CC(=O)C1(c2ccccc2)CCN(C(=O)C2CNCCO2)CC1 (stereo not given)	-81.4%
O=C(C1CCCCC1)N1C[C@H]2CNC[C@H]2C1	44.5%
O=C(NCCc1ccccc1)NCCN1CCC(c2cccs2)CC1	77.6%
Cc1cc(N(C)C)cc(C2CCN(S(=O)(=O)c3cccs3)C2)n1 (stereo not given)	84.1%
CC(Cc1c(F)cccc1F)NC(=O)Nc1cnn(CC(N)=O)c1 (stereo not given)	-77.1%
Cc1cnc(N2CCC3(CC2)CN(Cc2cccs2)CCO3)nc1	-35.2%
COCCC1(CNC(=O)Nc2ccnc(C)c2)CCCC1	72.6%

Structure (SMILES)	INHIBITION
O=C(Cc1c(F)cccc1F)N1CCN(CC(=O)N2CCCC2)CC1	-130%
Cc1nc(CCN)cc(N2CCC(O)(c3ccc(Cl)cc3)CC2)n1	91.7%
CN1CCN(c2ccccc2NC(=O)NCCc2ccccc2)CC1	83.9%
CN(C)C(=O)C1OC2(CCNCC2)c2ccccc21 (stereo not given)	-73%
FC1(F)CCN(Cc2cccnc2)CC12CCN(c1ccccc1)C2 (stereo not given)	85.3%
CC(O)CN1CCC(CNCc2cccc(Br)c2)CC1 (stereo not given)	87.8%
CCCNc1cc(-c2c[nH]nc2C2CCN(C(=O)C3CCC3)C2)ccn1 (stereo not given)	92.5%
CO[C@@H]1CC[C@H]2[C@H]1OCCN2Cc1ccccn1	-64.6%
Fc1cnc(N2CCN3C[C@H](Oc4cncnc4)C[C@H]3C2)nc1	-74.8%
Fc1ccc(Sc2ccccc2CNC2=NCCN2)cc1	80.4%
COCCN1CCOCC12CCN(C(=O)c1ccncc1)CC2	-98.9%
O=C1N(Cc2cccc(F)c2)CCC12CCCNC2 (stereo not given)	-20.3%
O=C(CC[C@@H]1CCCN2CCCC[C@H]12)NCCc1cc(O)ncn1	-119%
COc1cccc(CN(C)C(C)c2ccco2)c1OCCn1ccnc1 (stereo not given)	71.8%
Cc1noc(C)c1C(=O)N1CCOC2(COCCN(C(C)C)C2)C1 (stereo not given)	-57.3%
CC(C)c1ncc2c(n1)CN(CCCc1nc3ccccc3o1)CC2	70.3%
c1ccc(Oc2nccc3occc23)c(CN2CCCCC2)c1	72.9%
c1cnnc(N2CCCC2CNc2ncnc3ccccc23)c1 (stereo not given)	81.1%
C[C@@H]1CN(C2CCOCC2)C[C@]12CCN(c1cccnc1)C2=O	-104%
COc1cc(F)ccc1C(C(=O)O)N(C)CCN1CCCC1 (stereo not given)	72.3%
CCCOc1cc(Cl)c(CN2CCNC(C(=O)NC3CC3)C2)cc1OC (stereo not given)	75.4%
Cc1nc(CN2CCCC(CCc3ccc(F)c(F)c3)C2)c[nH]1 (stereo not given)	81.9%
O=C1CO[C@@H]2CNC[C@H]2N1CC1CC1	-97.4%
CCc1cc(CNCc2ccccc2N(C)C2CCN(C)CC2)on1	74.5%
CC1CCN(CCNCc2cc(-c3ccccc3)cn3nnnc23)CC1	70.1%

Source: ChEMBL document CHEMBL4513216, “Probing the Open Global Health Chemical Diversity Library for Multistage-Active Starting Points for Next-Generation Antimalarials” (ACS Infect Dis, 2020)
